Data on eight molecules can be found in PubChem BioAssay (NCI).

Test in all cases: NCI-60 one-dose screen, 48 h (100 = growth as untreated, 0 = no growth, -100 = all killed)
One assay relates to HCT-15 colon. As to conditions: 10 µM unless noted.
The test system of the next assay is HT29 colon. As to conditions: 10 µM unless noted.
Another assay deals with SNB-75 CNS. The settings on record: 10 µM unless noted.
A further assay concerns SNB-19 CNS. The settings on record: 10 µM unless noted.
The test system of a further assay is U251 CNS. The settings on record: 10 µM unless noted.
For a further assay, the system named is PC-3 prostate. The settings on record: 10 µM unless noted.
The next assay deals with SK-MEL-5 melanoma. The settings on record: 10 µM unless noted.
A further assay deals with UACC-62 melanoma. The settings on record: 10 µM unless noted.
The next assay has as its system LOX IMVI melanoma. The settings on record: 10 µM unless noted.
The next assay deals with SK-MEL-28 melanoma. The settings on record: 10 µM unless noted.
A further assay relates to SK-MEL-2 melanoma. As to conditions: 10 µM unless noted.
For another assay, the system named is EKVX NSCLC. The settings on record: 10 µM.
In another assay the test system is SN12C renal. As to conditions: 10 µM unless noted.
The test system of another assay is UO-31 renal. As to conditions: 10 µM unless noted.
Another assay deals with TK-10 renal. As to conditions: 10 µM unless noted.
The subject of another assay is ACHN renal. The settings on record: 10 µM unless noted.
The subject of the next assay is CAKI-1 renal. As to conditions: 10 µM unless noted.
The test system of another assay is A498 renal. As to conditions: 10 µM unless noted.
The subject of a further assay is CCRF-CEM leukemia. The settings on record: 10 µM.
Another assay deals with MOLT-4 leukemia. The settings on record: 10 µM unless noted.

About 83,000 compounds went through this panel and 20% of them were active in at least one assay; those are over-represented in the sample as a whole.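 Results are percent growth after 48 hours of single-concentration exposure. 100 means growth as in untreated cells, lower positive values show inhibition; negative values down to -100 show cell death.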 Values without a mark were called inactive. Calls of active or inactive are those of the source. The calls were made as follows: active = growth percent below 10; inactive = the rest.

For `Cc1cc(CSc2ccc(Cl)cc2)ccc1N`, the growth in the assay with HCT-15 colon was 98.3%; with HT29 colon, 106%; in the assay on SNB-75 CNS, 87.3%; in the assay on SNB-19 CNS, 84.3%; with U251 CNS, 78.6%; in the assay on PC-3 prostate, 76.5%. Further, the growth in the assay on SK-MEL-5 melanoma is 103%; in the assay on UACC-62 melanoma, 90.5%; in the assay on LOX IMVI melanoma it was 98.6%; in the assay with SK-MEL-28 melanoma, 111%; in the assay on SK-MEL-2 melanoma, 99.7%; in the assay on EKVX NSCLC, 85.8%. The growth is 42% in the assay on SN12C renal; 29.4% in the assay on UO-31 renal; 101% in the assay with TK-10 renal; 102% with ACHN renal; 95.1% in the assay with CAKI-1 renal; 99.7% with A498 renal. Besides, the growth in the assay on CCRF-CEM leukemia is 3.59% (active); with MOLT-4 leukemia, 49.7%.

In the case of `C/C(=N\Nc1ccc(Cl)cn1)c1ccccn1`, the growth in the assay on HCT-15 colon is 15.5%; with HT29 colon it was 16.7%; in the assay on SNB-75 CNS, 31.5%; in the assay on SNB-19 CNS, 21.5%; in the assay with U251 CNS, 7.65% (active); with PC-3 prostate, 20.9%. Besides, the growth is -61.9% (active) with SK-MEL-5 melanoma; -28.3% (active) with UACC-62 melanoma; 1.48% (active) in the assay on LOX IMVI melanoma; 13.5% with SK-MEL-28 melanoma; 28.3% in the assay on SK-MEL-2 melanoma; 8.35% (active) with EKVX NSCLC. The growth with SN12C renal is 15.3%; with UO-31 renal, -2.91% (active); with TK-10 renal it was 33.6%; in the assay with ACHN renal, 2.81% (active); with CAKI-1 renal, 5.04% (active); with A498 renal it was -25.2% (active). Also, the growth is 2.72% (active) with CCRF-CEM leukemia and 2.11% (active) in the assay on MOLT-4 leukemia.

As for `COc1cc(-c2nc(/C=C3/C(=O)Nc4ccccc43)c3ccccn23)cc(OC)c1OC`, the growth in the assay with HCT-15 colon is 73.6%; in the assay with HT29 colon it was 62.5%; with SNB-75 CNS, 106%; in the assay on SNB-19 CNS, 90.7%; in the assay on U251 CNS, 91.6%; in the assay with PC-3 prostate it was 57.8%. The growth with SK-MEL-5 melanoma was 51.6%; in the assay on UACC-62 melanoma, 72.7%; in the assay on LOX IMVI melanoma it was 72.3%; in the assay on SK-MEL-28 melanoma it was 63%; with SK-MEL-2 melanoma, 43.7%; with EKVX NSCLC it was 102%. Further, the growth is 79.3% with SN12C renal; 41.9% in the assay with UO-31 renal; 120% in the assay on TK-10 renal; 58.6% in the assay with ACHN renal; 58.2% with CAKI-1 renal; 111% in the assay on A498 renal. Besides, the growth with CCRF-CEM leukemia is 72.7%; in the assay with MOLT-4 leukemia, 62.8%.

For the molecule `CCC(CCCN1C(=O)c2ccccc2C1=O)Nc1cc(OC)cc2cccnc12` (stereo not given), the growth with HCT-15 colon was 92.4%; in the assay with HT29 colon, 105%; with SNB-75 CNS, 93%; with SNB-19 CNS it was 106%; with U251 CNS, 101%; with PC-3 prostate, 86.9%. Further, the growth in the assay on SK-MEL-5 melanoma is 89.9%; in the assay with UACC-62 melanoma it was 82.6%; in the assay on LOX IMVI melanoma, 93.5%; with SK-MEL-28 melanoma, 111%; in the assay with SK-MEL-2 melanoma, 97.8%; with EKVX NSCLC it was 97.2%. The growth in the assay on SN12C renal is 99.3%; with UO-31 renal, 94.8%; with TK-10 renal, 136%; with ACHN renal, 103%; in the assay on CAKI-1 renal it was 111%; with A498 renal it was 84.3%. Moreover, the growth is 84.5% with CCRF-CEM leukemia and 73.8% in the assay on MOLT-4 leukemia.

Turning to `Cc1nc2c(nnn2-c2ccccc2)c2nc(-c3ccc(Cl)cc3)oc(=O)c12`, the growth in the assay on HCT-15 colon was 108%; with HT29 colon, 115%; in the assay with SNB-75 CNS it was 91.4%; in the assay on SNB-19 CNS, 107%; in the assay on U251 CNS, 106%; in the assay on PC-3 prostate, 105%. The growth with SK-MEL-5 melanoma is 103%; with UACC-62 melanoma, 98.4%; in the assay on LOX IMVI melanoma, 96.9%; with SK-MEL-28 melanoma it was 102%; in the assay with SK-MEL-2 melanoma it was 107%; in the assay on EKVX NSCLC, 110%. Further, the growth was 104% in the assay with SN12C renal; 83% in the assay with UO-31 renal; 108% with TK-10 renal; 107% with ACHN renal; 94.7% in the assay with CAKI-1 renal; 105% in the assay on A498 renal. For the same molecule, the growth in the assay with CCRF-CEM leukemia is 103%; in the assay with MOLT-4 leukemia, 113%.

On to `O=C1C(Cl)=C(Nc2ccc(Nc3ccccc3)c(NC3=C(Cl)C(=O)c4ccccc4C3=O)c2)C(=O)c2ccccc21`, for which the growth in the assay with HCT-15 colon is 56.2%; in the assay with HT29 colon it was 66.4%; in the assay on SNB-75 CNS it was 81.3%; in the assay with SNB-19 CNS, 52.3%; in the assay with U251 CNS, 33.5%; with PC-3 prostate, 48%. For the same molecule, the growth in the assay on SK-MEL-5 melanoma is 90.9%; in the assay with UACC-62 melanoma it was 39.4%; with LOX IMVI melanoma, 63.3%; in the assay with SK-MEL-28 melanoma it was 113%; with SK-MEL-2 melanoma, 106%; in the assay on EKVX NSCLC, 65.8%. Besides, the growth in the assay with SN12C renal was 85%; in the assay with UO-31 renal, 57.3%; with TK-10 renal, 27.8%; in the assay on ACHN renal it was 34.4%; with CAKI-1 renal, 45.3%; in the assay on A498 renal, 53%. The growth in the assay on CCRF-CEM leukemia is 37.9%; in the assay on MOLT-4 leukemia, 37.3%.

For `COC1NC(Cl)=C(C#N)C(C#N)(C#N)C1(C)C` (stereo not given), the growth in the assay with HCT-15 colon was 121%; in the assay with HT29 colon, 108%; with SNB-75 CNS, 105%; in the assay on SNB-19 CNS it was 115%; in the assay with U251 CNS, 105%; in the assay with PC-3 prostate it was 122%. Further, the growth was 111% in the assay with SK-MEL-5 melanoma; 98.9% with UACC-62 melanoma; 98.7% with LOX IMVI melanoma; 124% in the assay on SK-MEL-28 melanoma; 99.1% in the assay on SK-MEL-2 melanoma; 86.4% in the assay on EKVX NSCLC. Moreover, the growth in the assay with SN12C renal is 104%; in the assay on UO-31 renal, 85.5%; in the assay with TK-10 renal, 113%; in the assay with ACHN renal, 105%; with CAKI-1 renal, 104%; with A498 renal it was 110%. Moreover, the growth with CCRF-CEM leukemia is 109%; with MOLT-4 leukemia it was 89.2%.

For `O=C1C(=O)c2ccccc2C(O)=C1CCCc1ccc(C2CCCC2)cc1`, the growth in the assay with HCT-15 colon is 19.6%; with HT29 colon, 34.7%; in the assay with SNB-75 CNS it was 39.9%; in the assay with SNB-19 CNS, 40.9%; in the assay on U251 CNS, 29.2%; with PC-3 prostate it was 35.6%. In addition, the growth in the assay on SK-MEL-5 melanoma is 15.6%; with UACC-62 melanoma, 40.7%; in the assay with LOX IMVI melanoma it was 1.77% (active); in the assay on SK-MEL-28 melanoma it was 53.1%; in the assay on SK-MEL-2 melanoma it was 33.2%; with EKVX NSCLC, 27%. For the same molecule, the growth was 49.5% with SN12C renal; 45.8% with UO-31 renal; 36.7% with TK-10 renal; 30.8% in the assay on ACHN renal; 67.8% in the assay on CAKI-1 renal; 24.2% with A498 renal. Moreover, the growth is 24.4% in the assay with CCRF-CEM leukemia and 14.1% with MOLT-4 leukemia.
